Compound activity deposited in PubChem by National Center for Advancing Translational Sciences (NCATS).
Cycloheximide cs = counter-screen hit for Shiga toxin inhibitors, cycloheximide | actives 12% (n = 300,000) | AID 2314 | cell reporter, cycloheximide protein synthesis inhibition counterscreen | max response, %; in the data active means max response mostly above about 13%, no sharp cut-off; inactive means mostly below about 14%; further: read at 38.3 µM for the half of the compounds with a filed dose; 0% is about no effect
FMDV inh = blocks foot and mouth disease virus | FMDV antiviral cell-based qHTS | Potency, µM (titrated, usually from 57.9 µM), without a hit: at the top dose activity change, negative = inhibition, actives largely listed as inhibitors | actives 1.2% (n = 410,000); calls by dose curve; tested in HEK293T cells; further: read-out not given here; potency means the concentration at half of the fitted maximal effect; on the % scale 0 is the no-effect control and ±100 the full control effect; nearly all actives have a fitted effect of over 45% in size
Shiga toxin inh = blocks Shiga toxin action in Vero cells | Vero cells, Shiga toxin protein synthesis inhibition reporter | inhibition, % at 38.7 µM | actives 9.2% (n = 290,000) | AID 2315; in the data active means inhibition mostly above about 28%, no sharp cut-off; inactive means mostly below about 43%; further: 0% is about no effect
Sm TGR block = inhibitors of Schistosoma mansoni thioredoxin glutathione reductase; Q962Y6; Potency, µM (series often up to 114 µM), for the others: at the highest dose activity change, negative = inhibition, hits mostly inhibitors; purified TGR, DTNB reduction, TNB absorbance 405 nm; AID 485364; actives 3% (n = 360,000); active means well fitted inhibition curve with a large enough effect; inconclusive means small, poorly fitted or top-dose-only effect; inactive means no such curve, though single readings can be large or run the other way; further: potency means the concentration at half of the fitted maximal effect; on the % scale 0 is the no-effect control and ±100 the full control effect; nearly all actives have a fitted effect of over 60% in size
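Kinetic colorimetric format: TGR-catalysed, NADPH-driven DTNB reduction monitored via TNB absorbance. Enzyme dispensed at 20 nM; compound exposure 15 min at room temperature before reaction start.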
* = called active by the depositor; ? = inconclusive; · = no result shown; + = active, no number; ! = not active in a repeat; [ ] = another dose, or the depositor's remark. A selection: hits, their analogues and other compounds. The true share with any hit is near 12%.

SMILES	Cycloheximide cs	FMDV inh	Shiga toxin inh	Sm TGR block
COc1cccc(/C=C/C(=O)OC(C)C(=O)Nc2c(C)n(C)n(-c3ccccc3)c2=O)c1 (stereo not given)	2	3%	-25	11%
Cc1ccc(-c2nc3ncccc3o2)cc1NC(=O)C(C)(C)C	-3	-1%	-6	-20%
CCN1CCN(c2nnc(-n3cccc3C(=O)Nc3cccc(OC)c3)s2)CC1	·	7%	·	4%
Cc1ccc2c(c1)N/C(=C(\C=C(/Cl)[N+](=O)[O-])[N+](=O)[O-])N2	16	·	22	8.9µM*
C[C@@H](NC(=O)[C@@H]1Cc2ccccc2CN1)C(=O)Nc1ccc2c(c1)OCCO2	27*	7%	67*	-15%
O=C(CN1CCN(Cc2ccccc2)CC1)N/N=C/C=C/c1ccco1	1	-15%	-14	?
C[C@@H](NC(=O)c1coc(=O)c(Br)c1)c1ccccc1	20*	40µM*	26	1%
CCn1nc(-c2ccccc2)c(-c2ccccc2)c(C(=O)Nc2ccccc2C#N)c1=O	·	-1%	·	1%
COC(=O)C1CCN(C(=O)c2ccc3nc(-c4cccc(OC)c4)oc3c2)CC1	76*	4%	95*	3%
COc1cccc(-n2c(SCc3ccccc3C)nc3c([nH]c4ccccc43)c2=O)c1	·	-24%	·	-3%
COc1cc(/C=N/OCC(=O)NC2CCCCC2C)ccc1OCc1ccc(Cl)cc1 (stereo not given)	56*	7%	150*	8%
COc1ccc(C2c3c(oc4ccc(Cl)cc4c3=O)C(=O)N2CCCN(C)C)cc1OC (stereo not given)	·	-5%	·	4%
CN1/C(=C/C2CC(=O)NC2=O)C(C)(C)c2ccccc21 (stereo not given)	6	-19%	-10	45µM*
O=C(NCCc1ccc(F)cc1)Nc1ccccc1Cl	26*	3%	55*	1%
Cc1c(C)c2cccnc2c2ncccc12	·	?	·	-3%
O=C1CC(C(=O)N2CCCc3ccccc32)CN1c1ccc(Cl)cc1 (stereo not given)	39*	-29%	64	-12%
COc1cc(-c2cc(N3C(=O)Nc4ccccc4N3O)n[nH]2)cc(OC)c1OC	-2	-13%	-8	10%
CN(C)CCCSc1nc2ccccc2s1	23*	6%	68*	7%
CSc1ccc(-c2nc3cccc(C)n3c2Nc2ccc3c(c2)OCO3)cc1	·	8%	·	5%
CCC(C)[C@H](NC(=O)[C@@H]1CSC2c3ccccc3C(=O)N21)C(=O)NCc1ccco1 (stereo not given in full)	1	-10%	4	45µM*
CCn1cc(Br)c(C(=O)Nc2cccc(Cl)c2)n1	18*	18%	73*	11%
COc1ccc(N2CC(C(=O)N3CCc4ccccc43)CC2=O)cc1 (stereo not given)	·	2%	·	·
Cc1ccccc1/C(N)=N/OC(=O)c1ccc(F)cc1	47*	8%	107*	-3%
O=C(C1CCCCC1)N1CCOc2ccc(CN3CCN(Cc4ccccn4)CC3)cc2C1	·	23%	·	·
Cc1ccc2nc(SCc3nc(-c4ccccc4C)no3)[nH]c2c1	·	-24%	·	1%
SMILES	Cycloheximide cs	FMDV inh	Shiga toxin inh	Sm TGR block
CCN1CCN(Cc2ccccc2NC(=O)Nc2ccc(C)cc2)CC1	24*	20%	36*	-15%
NS(=O)(=O)c1ccc(CCNC(=O)c2ccc(=O)[nH]c2)cc1	-3	-16%	-8	3%
CC1CCN(C(=O)c2[nH]cnc2C(=O)Nc2nccs2)CC1	·	33%	·	28µM*
Cc1c(C(=O)NC2CCC(C)CC2)oc2ccccc12 (stereo not given)	46*	37%	61*	?
CCOC(=O)c1cccc(NC(=O)c2ccc3nc(CCc4ccccc4)oc3c2)c1	·	-11%	·	-4%
Cc1cc(N2CCCCC2)nc2ccc(NC(=O)CCC(=O)N3CCN(c4ccccc4)CC3)cc12	·	-19%	·	1%
c1ccc2oc(SCc3cn4ccsc4n3)nc2c1	50*	-13%	119*	-8%
Cc1ccc(NC(=O)N2CCc3cc(S(=O)(=O)N4CCC(C)CC4)ccc32)cc1F	·	4%	·	-1%
O=C(CCC1COc2ccccc2O1)NC1CCCCC1 (stereo not given)	36*	59%	27	4%
O=C(c1ccc(-c2nc3ccccc3s2)s1)N1CCOCC1	-2	8.9µM*	-4	5%
COc1ccc(C(c2c(NC(=O)c3ccccc3)sc(C)c2C)N2CCN(CCO)CC2)cc1 (stereo not given)	22*	-19%	56*	-3%
C=CCNc1nnc(SC2CC(=O)N(c3ccc(OC)cc3)C2=O)s1 (stereo not given)	-6	7%	-6	2.8µM*
CN1CCc2nc(SCC(=O)Nc3cccc(F)c3)c(C#N)c(-c3cccs3)c2C1	37	14%	53*	20µM*
Fc1ccccc1-c1nc(N2CCN(c3cccc(Cl)c3)CC2)c2ccccc2n1	·	?	·	-9%
COc1cccc(NS(=O)(=O)c2cc3c4c(c2)C(C)C(=O)N4CCC3)c1 (stereo not given)	·	-19%	·	?
CC(=O)Nc1ccc(/C=N/Nc2nc3ccccc3s2)cc1	54*	14%	72*	2%
Cc1ccc(Cl)cc1N1CCN(c2ncnc3onc(C)c23)CC1	·	?	·	6%
CSc1ccc(C2c3[nH]c4ccccc4c3CCN2C(=O)c2cc(C)n(C)n2)cc1 (stereo not given)	34*	·	81*	·
COc1cc(CN2C(=O)CC[C@@H]3CN(Cc4ccccn4)CC[C@@H]32)cc(OC)c1OC	·	-4%	·	·
COc1ccc(-c2nn(C)c3sc(C(=O)Nc4cccc(F)c4)cc23)cc1OC	·	?	·	6%
Cc1ccccc1CSc1nc(-c2cccc(F)c2)nc2c1Cc1c(CO)cnc(C)c1O2	·	-20%	·	?
COc1ccc(NC(=O)c2onc(C)c2Cl)cc1OC	51*	16%	49*	-14%
COc1ccc(Cl)cc1NC(=O)COC(=O)CC(C)(C)CC1=NS(=O)(=O)c2ccccc2N1	·	?	·	-18%
CCCS(=O)(=O)c1nc(S(=O)(=O)c2ccc(C)cc2)c(N2CCc3ccccc3C2)s1	5	20%	7	25µM*
c1cncc(OC2CCN(Cc3ccc4c(c3)CN(Cc3ccc5c(c3)OCCO5)CCO4)CC2)c1	·	-19%	·	·
SMILES	Cycloheximide cs	FMDV inh	Shiga toxin inh	Sm TGR block
COc1ccc(-n2c(SCC(=O)N3CCC(C)CC3)nc3c([nH]c4ccccc43)c2=O)cc1	·	-5%	·	1%
Nn1c(Nc2ccccc2)nc2ccccc2c1=O	1	-25%	43	23%[11.4 µM]
COc1ccc(-c2nc3c(C#N)c[nH]n3c2NC2CCCC2)c(OC)c1	·	13%	·	0%
O=C(CN(C(=O)CNS(=O)(=O)c1ccccc1)c1ccc2c(c1)OCCO2)NC1CCCCC1	24*	14%	17	-17%
CCOC(=O)Nc1ccc2c(c1)N(C(=O)CCN(CC)CC)c1ccccc1S2=O (stereo not given)	6	-11%	-7	4.5µM*
O=C(C1CC(=O)N(C2CCCCC2)C1)N1CCC2(CC1)OCCO2 (stereo not given)	13*	0%	32	-2%
CC1CCCN(S(=O)(=O)c2cc(C(=O)NCc3ccccc3Cl)n(C)c2)C1 (stereo not given)	·	-17%	·	5%
CC1(c2nnc(-c3cccc(Cl)c3)o2)CC(c2cccc([N+](=O)[O-])c2)=NO1 (stereo not given)	-2	-22%	-2	45µM*
COc1cc(NC(=O)Cn2nnnc2-c2ccccc2F)cc(OC)c1OC	·	-10%	·	7%
Cc1nc(SCc2ccccc2)n[nH]1	13*	42%	14	10%
O=C(N/N=C/c1c(O)n(-c2cccc3ccccc23)c(=O)[nH]c1=O)c1ccncc1	1	-3%	39	14µM*
Cc1ccccc1C(=O)O/N=C(\N)c1ccc([N+](=O)[O-])cc1	32*	8%	·	-1%
CCN(CC)c1ccc(NC(=O)c2ccco2)c(C)c1	15*	11%	28	-4%
CCn1c(-c2ccc(S(=O)(=O)N3CCOCC3)cc2)csc1=Nc1ccc(C)c(Cl)c1	·	?	·	-4%
CCc1cccc2c(-c3ccccc3)nc(SCC(=O)Nc3ccccc3OC)nc12	·	-19%	·	6%
